Assay results reported in PubChem BioAssay (NCATS).
Results filed as inconclusive are left out. The source made the active and inactive calls. Unless noted, calls follow the shape of the dose curve; as a rule, active = well fitted curve in the direction sought with a large enough effect; inconclusive = small, poorly fitted or top-dose-only effect, or another doubt; inactive = no such curve, though single readings can be large; an effect the other way counts as inactive or inconclusive.

How the values were obtained:
[1] = molecular target: Lysosomal acid glucosylceramidase (Homo sapiens) (UniProt P04062); test: Glucocerebrosidase-p2 (AID 348; in the data active = potency below about 10 µM; also: potency is read from the fitted curve at half-maximal effect); conditions: purified GBA, blue fluorogenic substrate, 40 min
Chain of Lysosomal acid glucosylceramidase (Homo sapiens) (P04062 whole entry, looked up): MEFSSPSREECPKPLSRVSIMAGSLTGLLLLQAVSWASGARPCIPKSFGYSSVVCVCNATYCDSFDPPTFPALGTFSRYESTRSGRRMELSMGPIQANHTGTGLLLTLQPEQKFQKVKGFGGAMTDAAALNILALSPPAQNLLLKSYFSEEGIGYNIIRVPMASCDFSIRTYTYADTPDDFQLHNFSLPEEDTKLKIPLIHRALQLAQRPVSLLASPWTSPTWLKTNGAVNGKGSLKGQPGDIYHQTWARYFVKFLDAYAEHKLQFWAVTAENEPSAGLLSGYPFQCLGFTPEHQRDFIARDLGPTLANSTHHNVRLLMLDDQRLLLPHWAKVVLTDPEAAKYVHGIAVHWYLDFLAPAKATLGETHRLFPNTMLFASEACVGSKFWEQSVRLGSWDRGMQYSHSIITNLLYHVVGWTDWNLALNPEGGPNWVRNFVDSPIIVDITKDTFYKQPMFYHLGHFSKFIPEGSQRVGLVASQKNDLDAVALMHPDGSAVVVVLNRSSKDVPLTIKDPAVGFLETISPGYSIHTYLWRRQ
Method in brief: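 Compounds titrated from 0.6 nM upwards against 0.2 nM enzyme in pH 5.9 citric acid/KH2PO4, taurocholate, tween-20; blue fluorogenic substrate 80 uM, 40 min room temperature, stopped and read Ex 365/Em 440 for AC50.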

[2] = AP1 Signaling Pathway (AID 357; active = well fitted curve in either direction with a large enough effect, not every such curve was filed as active;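 also: ME-180 reporter cells stimulated with EGF at its EC50 level; % is scaled to controls: 0 for no effect and ±100 for the full control effect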); conditions: ME-180 AP-1-bla reporter, EGF-induced, beta-lactamase ratio, 5 h; at 7.69 µM (top of the series) unless noted
Method in brief: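 AP-1-bla ME-180 cells, Opti-MEM + 0.5% dialyzed FBS, plated overnight 37 °C. Cpd titration + EC50 EGF, 5 h 37 °C. CCF4 2.5 h RT; ex 405, em 460/530 ratio → %activity, AC50.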

[3] = molecular target: Cytochrome P450 1A2 (Homo sapiens) (UniProt P05177); test: p450-cyp1a2 (AID 410; calls by dose curve; also: potency is read from the fitted curve at half-maximal effect;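 as to activity change, negative = inhibition: -100% = full effect of reference inhibitor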); conditions: recombinant CYP1A2, luciferin-ME demethylation, luminescence; series mostly up to 57 µM
Chain of Cytochrome P450 1A2 (Homo sapiens) (P05177 whole entry, looked up): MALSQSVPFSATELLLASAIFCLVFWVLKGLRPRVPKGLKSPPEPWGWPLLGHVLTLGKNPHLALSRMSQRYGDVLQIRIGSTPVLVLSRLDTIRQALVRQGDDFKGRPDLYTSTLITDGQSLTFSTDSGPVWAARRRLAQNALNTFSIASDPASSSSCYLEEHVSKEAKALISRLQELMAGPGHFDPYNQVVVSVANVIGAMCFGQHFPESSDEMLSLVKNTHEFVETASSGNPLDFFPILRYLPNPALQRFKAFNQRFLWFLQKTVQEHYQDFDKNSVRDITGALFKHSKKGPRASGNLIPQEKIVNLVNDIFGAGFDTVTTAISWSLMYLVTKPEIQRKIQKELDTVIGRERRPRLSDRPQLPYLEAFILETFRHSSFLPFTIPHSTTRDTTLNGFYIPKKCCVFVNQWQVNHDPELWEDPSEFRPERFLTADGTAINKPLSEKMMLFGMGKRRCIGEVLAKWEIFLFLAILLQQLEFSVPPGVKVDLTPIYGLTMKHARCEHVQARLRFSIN
Method in brief: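 Luminescent readout of luciferin formed from Luciferin-ME by human CYP1A2; data normalized against complete inhibition by 57 uM furafylline. Enzyme 20nM, substrate 100uM at Km, 100mM KPO4 buffer, 60 min reaction at room temperature.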

[4] = Stat Signaling Pathway (AID 446; active = well fitted curve in either direction with a large enough effect, not every such curve was filed as active;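 also: ME-180 cervical cancer cells given 40 pM IL-6 alongside compound; SIE-controlled beta-lactamase reporter measured as 460/530 nm FRET emission ratio; % is scaled to controls: 0 for no effect and ±100 for the full control effect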); conditions: ME-180 SIE beta-lactamase reporter, IL-6 stimulated, 5 h; at 7.69 µM (top of the series) unless noted
Method in brief: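 Reporter line: ME-180 cervical carcinoma, SIE-beta-lactamase. Treatment: compound with 40 pM IL-6, 5 hrs, 37 C, in low-serum OPTI-MEM with 10 mM HEPES pH 7.3. Detection: 460/530 nm fluorescence.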

[5] = molecular target: Glucocorticoid receptor (Homo sapiens) (UniProt P04150); test: GR-GFP Redistribution (AID 450;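 active = compounds whose dose series gives a full or clear partial fitted curve of increased nuclear translocation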; also: potency is read from the fitted curve at half-maximal effect); conditions: U2OS GR-GFP nuclear translocation, laser cytometry, 2 h
Chain of Glucocorticoid receptor (Homo sapiens) (P04150 whole entry, looked up, the tested form may be a part): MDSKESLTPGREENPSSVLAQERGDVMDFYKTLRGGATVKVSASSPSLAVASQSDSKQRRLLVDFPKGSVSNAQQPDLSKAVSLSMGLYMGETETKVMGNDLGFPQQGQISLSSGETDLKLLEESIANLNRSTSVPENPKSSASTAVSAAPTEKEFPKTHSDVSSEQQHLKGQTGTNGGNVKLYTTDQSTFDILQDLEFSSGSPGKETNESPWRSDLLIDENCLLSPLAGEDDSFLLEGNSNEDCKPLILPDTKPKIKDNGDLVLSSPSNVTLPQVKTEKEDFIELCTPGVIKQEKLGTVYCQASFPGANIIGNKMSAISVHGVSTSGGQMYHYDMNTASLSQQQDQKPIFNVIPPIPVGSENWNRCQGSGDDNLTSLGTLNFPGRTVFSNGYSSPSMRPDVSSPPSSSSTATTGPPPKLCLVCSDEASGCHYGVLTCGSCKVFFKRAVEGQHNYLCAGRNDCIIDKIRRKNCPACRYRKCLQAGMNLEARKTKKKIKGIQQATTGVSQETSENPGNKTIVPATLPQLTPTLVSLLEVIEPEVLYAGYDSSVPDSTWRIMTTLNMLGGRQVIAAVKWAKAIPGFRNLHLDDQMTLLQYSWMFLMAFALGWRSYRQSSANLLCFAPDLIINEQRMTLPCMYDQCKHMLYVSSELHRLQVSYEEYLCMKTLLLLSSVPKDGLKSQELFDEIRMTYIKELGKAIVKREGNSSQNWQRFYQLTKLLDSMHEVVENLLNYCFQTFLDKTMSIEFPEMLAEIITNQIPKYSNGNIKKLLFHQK

[6] = molecular target: Glucocorticoid receptor (Homo sapiens) (UniProt P04150); test: GR-EFC Redistribution (AID 451; calls by dose curve; also: potency is read from the fitted curve at half-maximal effect); conditions: CHO-K1 GR-EFC translocation, beta-gal luminescence, 2 h
Method in brief: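 Translocation of GR-ED fusion to nuclear EA restores b-gal, read by luminescence after 1 h room-temperature detection. Engineered CHO-K1 biosensor cells, 1,000/well, exposed 2 h at 37 C to titrations up to 46 uM final.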

[7] = molecular target: Mitogen-activated protein kinase 10 (Mus musculus) (UniProt Q61831); test: JNK3 AlphaScreen Assay (AID 530; active = well fitted curve in either direction with a large enough effect, not every such curve was filed as active;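 also: kinase came from lysate of stimulated human HepG2 cells; signal reports phosphorylation of biotinylated GST-cJun 1-79 at Ser73 with 10 µM ATP; % is scaled to controls: 0 for no effect and ±100 for the full control effect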); conditions: JNK3 lysate, c-Jun phosphorylation; series mostly up to 57.1 µM
Method in brief: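 Compound titrations were preincubated 15 minutes at room temperature with substrate, antibody and pre-activated JNK3-containing HepG2 lysate. Reactions were started with 10 uM ATP and stopped with EDTA-containing bead buffer for AlphaScreen detection.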

[8] = molecular target: 3',5'-cyclic-AMP phosphodiesterase 4B (Homo sapiens) (UniProt Q07343); test: qHTS Assay for Inhibitors of PDE-IV (AID 607; active = well fitted activation curve with a large enough effect in the main read-out, with a control signal flat, not every such curve was filed as active; also: % of control where 0% means no effect); conditions: HEK293 ACTOne CNG channel cells, membrane potential fluorescence; series mostly up to 22.9 µM
Chain of 3',5'-cyclic-AMP phosphodiesterase 4B (Homo sapiens) (Q07343 whole entry, looked up): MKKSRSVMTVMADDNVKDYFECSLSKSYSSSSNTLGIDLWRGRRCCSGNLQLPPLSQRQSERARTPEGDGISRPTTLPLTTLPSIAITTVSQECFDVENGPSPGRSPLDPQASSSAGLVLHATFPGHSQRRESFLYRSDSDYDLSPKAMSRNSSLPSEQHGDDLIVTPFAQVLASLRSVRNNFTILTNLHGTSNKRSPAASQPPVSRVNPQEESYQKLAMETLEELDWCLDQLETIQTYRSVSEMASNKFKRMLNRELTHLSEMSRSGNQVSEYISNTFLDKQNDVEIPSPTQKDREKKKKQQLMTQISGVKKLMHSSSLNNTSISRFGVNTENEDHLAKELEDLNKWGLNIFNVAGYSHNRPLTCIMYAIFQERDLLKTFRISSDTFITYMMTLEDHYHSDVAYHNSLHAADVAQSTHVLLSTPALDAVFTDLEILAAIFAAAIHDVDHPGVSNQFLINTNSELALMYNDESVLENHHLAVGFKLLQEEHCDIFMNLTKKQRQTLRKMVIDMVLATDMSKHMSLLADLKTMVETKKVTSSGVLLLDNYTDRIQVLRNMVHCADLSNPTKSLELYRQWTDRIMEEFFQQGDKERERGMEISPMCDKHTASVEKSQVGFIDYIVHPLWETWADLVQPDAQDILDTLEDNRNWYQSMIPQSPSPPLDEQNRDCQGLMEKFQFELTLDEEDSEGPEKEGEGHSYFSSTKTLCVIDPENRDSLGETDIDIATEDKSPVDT
Method in brief: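 Cell-based read-out of cAMP via a modified cyclic nucleotide-gated channel and membrane potential dye (535/590 nm) in HEK293 cells expressing PDE4 endogenously. Compounds tested up to 22.9 uM final; 100 uM RO 20-1724 reference.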

[9] = molecular target: Cytochrome P450 3A4 (Homo sapiens) (UniProt P08684); test: qHTS Assay for Activators of Cytochrome P450 3A4 (AID 885); conditions: recombinant CYP3A4, Luciferin-PPXE luminescence, 60 min; series mostly up to 57.1 µM; also: nearly all actives have a fitted effect of over 65% in size
Chain of Cytochrome P450 3A4 (Homo sapiens) (P08684 whole entry, looked up): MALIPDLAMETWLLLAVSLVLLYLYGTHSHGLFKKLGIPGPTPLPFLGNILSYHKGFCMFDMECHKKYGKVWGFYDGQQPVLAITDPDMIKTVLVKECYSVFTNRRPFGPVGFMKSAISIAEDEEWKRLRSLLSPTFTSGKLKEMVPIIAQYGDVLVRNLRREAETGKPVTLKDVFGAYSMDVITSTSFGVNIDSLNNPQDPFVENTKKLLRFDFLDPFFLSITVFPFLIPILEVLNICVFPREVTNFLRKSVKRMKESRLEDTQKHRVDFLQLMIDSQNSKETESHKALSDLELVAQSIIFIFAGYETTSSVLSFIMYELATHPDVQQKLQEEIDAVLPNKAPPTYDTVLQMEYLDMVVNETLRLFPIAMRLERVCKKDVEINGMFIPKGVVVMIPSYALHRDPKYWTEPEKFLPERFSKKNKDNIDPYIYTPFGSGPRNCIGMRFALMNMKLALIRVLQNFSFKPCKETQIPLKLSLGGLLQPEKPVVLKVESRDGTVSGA
Method in brief: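 Signal was normalized against complete inhibition by 57 uM ketoconazole. The reaction used 20nM CYP3A4 with 25uM Luciferin-PPXE, 10-min compound preincubation and a 60-min NADPH-supported step at RT.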

[10] = molecular target: Cytochrome P450 2C19 (Homo sapiens) (UniProt P33261); test: qHTS Assay for Inhibitors and Substrates of Cytochrome P450 2C19 (AID 899); conditions: recombinant CYP2C19, luciferin-H EGE luminescence; series mostly up to 57.1 µM; also: potency is read from the fitted curve at half-maximal effect; nearly all actives have a fitted effect of over 60% in size
Chain of Cytochrome P450 2C19 (Homo sapiens) (P33261 whole entry, looked up): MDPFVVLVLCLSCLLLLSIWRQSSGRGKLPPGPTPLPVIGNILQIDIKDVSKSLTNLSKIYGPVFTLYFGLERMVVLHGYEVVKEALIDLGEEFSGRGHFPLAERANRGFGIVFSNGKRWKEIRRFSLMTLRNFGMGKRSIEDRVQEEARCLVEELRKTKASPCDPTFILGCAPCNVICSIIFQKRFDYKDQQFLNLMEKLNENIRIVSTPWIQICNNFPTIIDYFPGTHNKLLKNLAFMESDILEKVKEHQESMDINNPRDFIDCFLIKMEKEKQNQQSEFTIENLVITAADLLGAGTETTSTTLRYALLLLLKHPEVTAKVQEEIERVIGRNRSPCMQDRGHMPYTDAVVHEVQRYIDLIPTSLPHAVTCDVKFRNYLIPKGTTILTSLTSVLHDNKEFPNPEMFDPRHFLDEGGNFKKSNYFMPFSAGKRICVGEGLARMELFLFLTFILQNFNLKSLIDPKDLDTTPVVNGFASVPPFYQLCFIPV
Method in brief: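 Luminescence readout of luciferin formed from 10uM Luciferin-H EGE (KM level) by 5 nM CYP2C19 in 50mM KPO4. 60 min NADPH-driven reaction at 37C after 10 min compound preincubation; data scaled to 57uM ketoconazole inhibition.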

[11] = molecular target: Dual specificity protein kinase CLK4 (Homo sapiens) (UniProt Q9HAZ1); test: qHTS Assay for Inhibitors of CDC-like Kinase 4 (ADP-FP Assay) (AID 1795); conditions: Transcreener ADP fluorescence polarization; series mostly up to 50 µM; also: nearly all actives have a fitted effect of over 60% in size; also: potency is read from the fitted curve at half-maximal effect
Chain of Dual specificity protein kinase CLK4 (Homo sapiens) (Q9HAZ1 whole entry, looked up): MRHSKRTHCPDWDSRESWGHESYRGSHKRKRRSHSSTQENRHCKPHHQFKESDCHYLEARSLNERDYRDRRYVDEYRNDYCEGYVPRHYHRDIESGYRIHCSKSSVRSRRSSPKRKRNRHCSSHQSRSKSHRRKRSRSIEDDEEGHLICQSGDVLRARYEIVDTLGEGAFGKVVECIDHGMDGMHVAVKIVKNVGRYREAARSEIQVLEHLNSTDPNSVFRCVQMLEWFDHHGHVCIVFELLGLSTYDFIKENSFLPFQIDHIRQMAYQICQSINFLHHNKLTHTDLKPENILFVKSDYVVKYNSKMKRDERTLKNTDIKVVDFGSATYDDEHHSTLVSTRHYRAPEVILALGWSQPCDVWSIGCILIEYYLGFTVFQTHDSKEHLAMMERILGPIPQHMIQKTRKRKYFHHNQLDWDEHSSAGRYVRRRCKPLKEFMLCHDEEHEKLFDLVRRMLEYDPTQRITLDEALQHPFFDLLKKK
Method in brief: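 Inhibition of ADP formation by 6.25 nM Clk4 is measured using 1 uM ATP and 100 uM RS repeat peptide over one hour. Produced ADP displaces a fluorescent tracer from antibody, lowering polarization.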

[12] = molecular target: Ubiquitin carboxyl-terminal hydrolase 1 (Homo sapiens) (UniProt O94782); test: Inhibitors of USP1/UAF1: Pilot qHTS (AID 504865); conditions: purified USP1/UAF1, Ub-rhodamine cleavage fluorescence; series mostly up to 54.9 µM;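 also: rhodamine fluorescence freed from ubiquitin-rhodamine substrate followed over time; top concentration of the series differs between compounds; % is scaled to controls: 0 for no effect and ±100 for the full control effect; nearly all actives have a fitted effect of over 35% in size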
Chain of Ubiquitin carboxyl-terminal hydrolase 1 (Homo sapiens) (O94782 whole entry, looked up): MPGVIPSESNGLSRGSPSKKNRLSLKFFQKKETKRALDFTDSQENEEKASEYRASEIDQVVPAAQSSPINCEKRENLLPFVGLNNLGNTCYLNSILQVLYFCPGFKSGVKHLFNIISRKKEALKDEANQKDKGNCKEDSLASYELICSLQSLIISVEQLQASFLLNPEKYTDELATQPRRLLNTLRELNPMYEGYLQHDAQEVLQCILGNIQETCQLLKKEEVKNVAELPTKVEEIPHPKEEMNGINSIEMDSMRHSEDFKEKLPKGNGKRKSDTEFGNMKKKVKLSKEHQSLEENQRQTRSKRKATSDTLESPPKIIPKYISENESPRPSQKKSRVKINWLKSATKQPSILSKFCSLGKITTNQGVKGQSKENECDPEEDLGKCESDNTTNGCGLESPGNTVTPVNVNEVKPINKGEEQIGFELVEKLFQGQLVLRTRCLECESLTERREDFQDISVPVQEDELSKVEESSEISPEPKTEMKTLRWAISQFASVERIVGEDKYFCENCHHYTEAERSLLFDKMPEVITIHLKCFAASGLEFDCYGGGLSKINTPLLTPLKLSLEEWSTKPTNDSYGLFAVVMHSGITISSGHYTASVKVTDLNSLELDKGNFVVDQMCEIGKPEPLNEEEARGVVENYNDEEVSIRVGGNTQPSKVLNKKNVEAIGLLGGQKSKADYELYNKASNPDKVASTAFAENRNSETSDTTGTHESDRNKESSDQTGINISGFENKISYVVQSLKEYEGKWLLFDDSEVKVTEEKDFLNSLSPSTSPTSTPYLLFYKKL
Method in brief: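 Kinetic fluorescence assay: 1nM USP1/UAF1, 15 min compound preincubation, then 150nM Ub-Rho; 480/540 nm.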

[13] = Primary qHTS for small molecule stabilizers of the endoplasmic reticulum resident proteome: Secreted ER Calcium Modulated Protein (SERCaMP) assay (AID 1508630); conditions: SH-SY5Y GLuc-SERCaMP (Gaussia luciferase released on ER calcium loss) secretion, thapsigargin, luminescence; series mostly up to 38.4 µM; also: % is scaled to controls: 0 for no effect and ±100 for the full control effect
Method in brief: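 GLuc-SERCaMP-expressing SH-SY5Y cells, pretreated 16 h with compound, are challenged with thapsigargin to empty ER calcium stores; after 4 h, coelenterazine is added directly to the medium and luminescence is imaged.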

[14] = NFAT Signaling Pathway (AID 444; active = well fitted curve in either direction with a large enough effect, not every such curve was filed as active); conditions: Jurkat NFAT-bla M1, carbachol, beta-lactamase ratio, 5 h; at 7.69 µM (top of the series) unless noted
Method in brief: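 Read-out: CCF4 FRET ratio (460 nm/530 nm) after 1 h RT dye loading, used for %activity and AC50 from titration series. Cells: Jurkat NFAT-β-lactamase/M1 line, treated with compound plus 1 uM carbachol for 5 h, 37 °C.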

[15] = molecular target: Cytochrome P450 3A4 (Homo sapiens) (UniProt P08684); test: qHTS Assay for Inhibitors and Substrates of Cytochrome P450 3A4 (AID 884); conditions: recombinant CYP3A4, Luciferin-PPXE luminescence; series mostly up to 57.1 µM; also: potency is read from the fitted curve at half-maximal effect; nearly all actives have a fitted effect of over 50% in size
Method in brief: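 20 nM human CYP3A4 with 25 uM Luciferin-PPXE (at KM) in 200 mM KPO4, preincubated 10 min with compound; NADPH regeneration started a 60 min RT reaction. Luciferin detected by luminescence, normalized to 57 uM ketoconazole as full inhibition.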

[16] = qHTS Assay for Identification of Small Molecule Agonists for Hypoxia Response Element Signaling Pathway (AID 914; active = well fitted activation curve with a large enough effect in the signal ratio, with a control signal flat, not every such curve was filed as active; the % refers to the signal ratio; also: % of control where 0% means no effect); conditions: ME-180 (cervical carcinoma) HRE-bla reporter, beta-lactamase ratio, CoCl2, 17 h; activation: stronger effect = higher value
Method in brief: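 Reporter activity (beta-lactamase, CCF4 460nm/530nm ratio) in HRE-bla ME-180 cells is recorded after 17 h compound exposure with EC50 CoCl2 at 37 degrees Celsius. AC50 values come from titration data.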

[17] = Confirmation and Secondary Assay for Modulators of Hemoglobin Beta Chain Splicing at IVS2 654 locus (AID 910); conditions: HeLa EGFP-654 splicing reporter, GFP fluorescence, 48 h; series mostly up to 38.3 µM;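 also: HeLa cells stably carrying EGFP split by mutant beta-globin IVS2-654 intron; per-well total GFP intensity by laser scanning cytometry after 2-day treatment; % of control where 0% means no effect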
Method in brief: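 Readout: per-well total peak green fluorescence (488 nm ex, 500–520 nm em) from objects 5–250 µm, reflecting correct splicing of an EGFP-654 reporter. Compounds were applied for 2 days at 37 °C to overnight-plated HeLa EGFP-654 cells; controls were DMSO and 500 nM IVS2-654 PNA.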

[18] = molecular target: Cytochrome P450 2C9 (Homo sapiens) (UniProt P11712); test: qHTS Assay for Inhibitors and Substrates of Cytochrome P450 2C9 (AID 883); conditions: recombinant CYP2C9, luciferin-H luminescence, 60 min; series mostly up to 57.1 µM; also: potency is read from the fitted curve at half-maximal effect; nearly all actives have a fitted effect of over 60% in size
Method in brief: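 Luminescent read-out of deoxyluciferin hydroxylation, normalized to 57uM sulphaphenazole (AC100). Reaction: 10nM enzyme, 100uM Luciferin-H (equal to KM), 25mM KPO4, 10 min compound preincubation, then 60 min with NADPH regeneration, both at 37C.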

Clc1ccccc1-c1nccc(NCCN2CCOCC2)n1
active: Potency [3] 2 µM | Potency [10] 5.01 µM
inactive: Potency [1] > 11.4 µM | activity change, negative = inhibition [2] 4.13% | activity, negative = inhibition [4] 5.58% | Potency [5] > 46 µM | Potency [6] > 46 µM | Potency [7] | Potency [8] | Potency [9] | Potency [11] | Potency [12] | outcome [13]

Cc1noc(C)c1-c1nccc(NCCN2CCOCC2)n1
inactive: Potency [1] > 11.4 µM | activity change, negative = inhibition [2] -1.23% | activity change, negative = inhibition [14] -8.35% | activity, negative = inhibition [4] 2.66% | Potency [5] > 46 µM | Potency [6] > 46 µM | Potency [7] | Potency [8] | Potency [9] | Potency [11] | Potency [12] | outcome [13]
active: Potency [3] 7.94 µM

COc1ccccc1-c1nccc(NCc2cccnc2)n1
inactive: Potency [1] > 11.4 µM | activity change, negative = inhibition [2] 5.53% | activity change, negative = inhibition [14] 1.48% | activity, negative = inhibition [4] 0.0574% | Potency [5] > 46 µM | Potency [6] > 46 µM | Potency [8] | Potency [9] | activation [16] 4.59% | Potency [11] | Potency [12] | outcome [13]
active: Potency [3] 0.2 µM | Potency [15] 2.51 µM | Potency [10] 3.98 µM

CC(=O)NCCNc1ncnc2ccc(-c3ccccc3C(F)(F)F)cc12
active: Potency [3] 10 µM | Potency [15] 6.31 µM
inactive: Potency [1] > 11.4 µM | activity change, negative = inhibition [2] 12.5% | activity change, negative = inhibition [14] 6.87% | Potency [5] > 46 µM | Potency [6] > 46 µM | Potency [7] | Potency [9] | Potency [11] | Potency [12] | outcome [13]

Cc1noc(C)c1-c1cncnc1NC1CC1
active: Potency [15] 7.94 µM
inactive: Potency [1] > 11.4 µM | activity change, negative = inhibition [2] 12.1% | Potency [3] | activity change, negative = inhibition [14] 0.874% | activity, negative = inhibition [4] -18.4% | Potency [5] > 46 µM | Potency [6] > 46 µM | Potency [7] | Potency [8] | Potency [9] | Potency [17] | Potency [12] | outcome [13]

CN(C)C(=O)c1ccc(-c2ccc3ncnc(N4CCOCC4)c3c2)cc1
inactive: Potency [1] > 11.4 µM | activity change, negative = inhibition [2] -25.6% | Potency [3] | activity change, negative = inhibition [14] 11.5% | activity, negative = inhibition [4] -8.9% | Potency [5] > 46 µM | Potency [6] > 46 µM | Potency [7] | Potency [8] | Potency [9] | Potency [12] | outcome [13]

COc1ccc2[nH]cc(CCNc3ncncc3-c3ccc(C(=O)N(C)C)cc3)c2c1
active: Potency [3] 20 µM | Potency [18] 0.398 µM
inactive: activity change, negative = inhibition [2] -13.2% | activity change, negative = inhibition [14] 5.64% | activity, negative = inhibition [4] 4.62% | Potency [5] > 46 µM | Potency [6] > 46 µM | Potency [7] | Potency [8] | Potency [9] | activation [16] 11.5% | Potency [11] | Potency [12] | outcome [13]

COc1ccc(CNc2ncncc2-c2ccoc2)c(OC)c1
inactive: Potency [1] > 11.4 µM | activity change, negative = inhibition [2] -9.49% | activity change, negative = inhibition [14] 5.94% | activity, negative = inhibition [4] -9.38% | Potency [5] > 46 µM | Potency [6] > 46 µM | Potency [7] | Potency [8] | Potency [12] | outcome [13]
active: Potency [11] 14.1 µM

CN(Cc1ccco1)c1nc(-c2ccc3c(c2)OCO3)nc2ccccc12
inactive: Potency [1] > 11.4 µM | activity change, negative = inhibition [2] 17% | activity, negative = inhibition [4] 1.32% | Potency [5] > 46 µM | Potency [6] > 46 µM | Potency [7] | Potency [9] | Potency [11] | Potency [12] | outcome [13]
active: Potency [3] 0.501 µM | Potency [15] 1.58 µM | Potency [10] 7.94 µM

Cc1cnc(CNc2nc(-c3ccccc3Cl)nc3ccccc23)cn1
active: Potency [3] 6.31 µM
inactive: Potency [1] > 11.4 µM | activity change, negative = inhibition [14] 9.67% | activity, negative = inhibition [4] -10.8% | Potency [5] > 46 µM | Potency [6] > 46 µM | Potency [7] | Potency [8] | Potency [9] | Potency [11] | Potency [12] | outcome [13]

COCCNc1nc(-c2ccccc2C(F)(F)F)nc2ccccc12
active: Potency [3] 1.26 µM
inactive: activity change, negative = inhibition [2] -4.03% | activity change, negative = inhibition [14] 5.96% | activity, negative = inhibition [4] 15.8% | Potency [5] > 46 µM | Potency [6] > 46 µM | Potency [7] | Potency [9] | Potency [11] | Potency [12] | outcome [13]

COc1ccc(CNc2ccnc(-c3ccccc3Cl)n2)c(OC)c1
active: Potency [3] 5.01 µM | Potency [15] 3.16 µM | Potency [10] 1.26 µM
inactive: activity change, negative = inhibition [2] -21.2% | activity change, negative = inhibition [14] -26% | activity, negative = inhibition [4] -16.2% | Potency [5] > 46 µM | Potency [6] > 46 µM | Potency [7] | Potency [8] | Potency [9] | activation [16] -15.3% | Potency [11] | outcome [13]

COc1cccc(-c2cncnc2NCc2cccs2)c1
active: Potency [3] 1.26 µM | Potency [18] 0.398 µM | Potency [15] 1.58 µM | Potency [10] 0.631 µM
inactive: Potency [1] > 11.4 µM | activity change, negative = inhibition [14] 9.12% | activity, negative = inhibition [4] -6.14% | Potency [5] > 46 µM | Potency [6] > 46 µM | Potency [7] | Potency [9] | Potency [11] | Potency [12] | outcome [13]
